The values below come from PubChem BioAssay (NCATS).

Results filed as inconclusive are left out. Values without a mark were called inactive. Activity calls are given as the source filed them. Calls come from the whole dose curve.
% is set by controls: 0 for no effect and ±100 for the full control effect; potency is the fitted concentration of half-maximal effect.

A short description of this assay: VSVG counterscreen qHTS to identify inhibitors of SARS-CoV-2 cell entry (AID 1645847). Note: nearly all actives have a fitted effect of over 65% in size. As to conditions: VSV-G pseudotyped particle entry, luciferase; series mostly up to 57.2 µM; activity change, negative = inhibition: at the top concentration. The text has this:
Assay Provider: Wei Zheng, Ph.D.
National Center for Advancing Translational Sciences, National Institute of Health, Rockville, MD.
SARS-CoV-2 spike protein, within the viral envelope, mediates viral attachment and infection of host cells. The SARS-CoV-2 spike protein specifically binds to the host receptor ACE2 (Angiotensin-converting enzyme 2). This interaction promotes endocytosis of the viral particle, additional events lead to viral-host cell membrane fusion and release of the viral contents, allowing viral replication.
While SARS-CoV-2 requires BSL-3 facilities for live virus work, pseudotyped partices (PP) that incorporate SARS-CoV-2 spike proteins without replication elements could facilitate studies on viral entry mechanisms in a BSL-2 setting. This PP cell entry assay could also enable screening of small molecule compound libraries in BSL-2 setting to identify inhibitors of SARS-CoV-2 cell entry.
SEQUENCE No. (e.g., 1, 2, 3, etc.); […] (e.g., Cells, Incubation, Reagent, etc.); VALUE and DESCRIPTION.
1. Cells. Seed 1500 HEK293-ACE2 cells (Expi293F with stable expression of human ACE2) in 2 microL/well media (DMEM, 10% FBS, 1x L-glutamine, 1x Pen/Strep, 1 ug/ml puromycin) in white 1536-well assay plates (Greiner #782073).
2. Incubation. Incubate at 37 degrees C with 5% CO2 overnight (~16 h).
3. Compound. Dispense 23 nL/well compounds in DMSO via pin transfer.
4. Incubation. Incubate for 1 h at 37C 5% CO2.
5. Reagent. Dispense 2 microL/well of vesicular stomatitis virus G glycoprotein (VSV-G) pseudotyped particles (PP). [a] PPs are produced with murine leukemia virus pseudo-typing.
6. Centrifugation. […]
7. Incubation. Incubate at for 48 h at 37C 5% CO2
8. Centrifugation. Remove supernatant with gentle centrifugation using a Blue Washer (BlueCat Bio).
9. Reagent. Dispense 4 microL/well of Bright-Glo Luciferase detection reagent (Promega #E2620).
10. Incubation. Incubate for 5 min at room temperature.
11. Detection. Read luminescence signal (ViewLux plate reader, PerkinElmer). Data was normalized with wells containing VSV-G PP as 100%, and wells containing bald PP (no fusion protein) as 0%.
With `Cc1ccc2nc(NCCN)c3ncc(C)n3c2c1`, the Potency is 13600 nM (active). Regarding `N#CC1(c2cccc(C(=O)Nc3cc(Oc4ccc5nc(NC(=O)C6CC6)sc5n4)ccc3F)c2Cl)CC1`, the Potency was 304 nM (active). Take `CC(C)[C@H](CO)Nc1nc(Nc2cccc(Cl)c2)c2ncn(C(C)C)c2n1`: the Potency was 8570 nM (active). Take `COc1cc2c(cc1Cc1cccc(Cl)c1F)c(=O)c(C(=O)O)cn2[C@H](CO)C(C)C`: the Potency is 17.1 nM (active). The same measure, in the same setting: next, `C[C@@H]1CCO[C@H]2Cn3cc(C(=O)NCc4ccc(F)cc4F)c(=O)c(O)c3C(=O)N12`: 7.6 nM (active); `CC[C@@]1(O)C[C@H](O[C@H]2C[C@H](N(C)C)[C@H](O[C@H]3C[C@H](O)[C@H](O[C@H]4CCC(=O)[C@H](C)O4)[C@H](C)O3)[C@H](C)O2)c2c(cc3c(c2O)C(=O)c2c(O)cccc2C3=O)[C@@H]1C(=O)OC`: 3040 nM (active). As to `CC[C@H](C)C(=O)O[C@H]1CCC=C2C=C[C@H](C)[C@H](CC[C@@H]3C[C@@H](O)CC(=O)O3)[C@H]21`, the “activity change, negative = inhibition” value is -25.7%. In the case of `COc1cc(C)c(Sc2cnc(NC(=O)c3ccc(CNC(C)C(C)C)cc3)s2)cc1C(=O)N1CCN(C(C)=O)CC1` (stereo not given), the Potency is 3830 nM (active). Consider `CC(=O)O[C@H]1C(=O)[C@@]2(C)C([C@H](OC(=O)c3ccccc3)[C@]3(O)C[C@H](OC(=O)[C@H](O)[C@@H](NC(=O)c4ccccc4)c4ccccc4)C(C)=C1C3(C)C)[C@]1(OC(C)=O)CO[C@@H]1C[C@@H]2O` (stereo not given in full), for which the Potency is 68.1 nM (active). In the case of `CC(C)C(=O)Oc1ccc(CO)cc1[C@H](CCN(C(C)C)C(C)C)c1ccccc1`, the Potency was 21500 nM (active).

On to `CCN(CC)CCOCCOC(=O)C(CC)(CC)c1ccccc1`, for which the “activity change, negative = inhibition” value was -12.5%.

For the compound `Cc1c(-c2ccc(O)cc2)n(Cc2ccc(OCCN3CCCCCC3)cc2)c2ccc(O)cc12`, the Potency is 27100 nM (active). Take `CC[C@@](C)(Nc1ccnc(-c2c[nH]c3ncccc23)n1)C(=O)NCC(F)(F)F`: the “activity change, negative = inhibition” value is -55.7%. Take `CCC(c1ccc(O)cc1)C(CC)c1ccc(O)cc1` (stereo not given): the Potency was 30400 nM (active). Regarding `O=C(O)C1(Cc2cccc(Nc3nccs3)n2)CCC(Oc2cccc(Cl)c2F)CC1` (stereo not given), the Potency was 12100 nM (active).

For `Cc1cnc(CNC(=O)c2c(=O)c3ccc(N4CCCN(C)CC4)nc3n3c2sc2ccccc23)cn1`, the Potency was 3120 nM (active).

Take `COc1cc([C@@H]2c3cc4c(cc3[C@@H](O[C@@H]3O[C@@H]5CO[C@@H](C)O[C@@H]5[C@H](O)[C@@H]3O)[C@H]3COC(=O)[C@H]23)OCO4)cc(OC)c1O`: the Potency is 383 nM (active).

Consider `C/C(=C\c1csc(C)n1)[C@@H]1C[C@@H]2O[C@@H]2CCC[C@H](C)[C@H](O)[C@@H](C)C(=O)C(C)(C)[C@@H](O)CC(=O)O1`, for which the Potency is 54.1 nM (active). On the same count and under the same terms, next, `CN1c2ccccc2C(=O)N2CCc3c([nH]c4ccccc34)C21` (stereo not given): 3830 nM (active). On to `CCCCOc1c(C(=O)c2c(F)cc(C)cc2F)cnc2n[nH]cc12`, for which the Potency was 1520 nM (active). Same read-out and setting: next, `NCC(=O)Nc1ccc(-n2nc(C(F)(F)F)cc2-c2ccc3c(ccc4ccccc43)c2)cc1`: 6070 nM (active); `CCCCC(C)(C)[C@H](O)C=C[C@H]1[C@H](O)CC(=O)[C@H]1CC=CCCCC(=O)O`: 19200 nM (active). On the same count and under the same terms, next, `CN1C(=O)C[C@H](C(=O)N[C@@H](Cc2cnc[nH]2)C(=O)N2CCC[C@@H]2C(N)=O)NC1=O`: 961 nM (active); `Cc1ccccc1C(=O)c1ccc(Nc2ccc(Br)cc2N)cc1Cl`: 24100 nM (active).

For the compound `Nc1ccc(C(=O)Nc2cccc(-c3nc(N4CCOCC4)c4oc5ncccc5c4n3)c2)cn1`, the Potency is 4.8 nM (active). For `N[C@@H](Cc1ccc(O)c(O)c1)C(=O)O`, the Potency is 429 nM (active). For `CNC(=O)c1nn(C)c2c1C(C)(C)Cc1cnc(Nc3ccc(N4CCN(C)CC4)cc3)nc1-2`, the Potency is 4820 nM (active). For the compound `O=C(NC1CC1)c1cccc(-c2ccc3c(NC(=O)C4CC4)n[nH]c3c2)c1`, the Potency is 15200 nM (active).

Take `COc1ccc(S(=O)(=O)Nc2cccnc2Nc2ccc(O)cc2)cc1`: the Potency was 541 nM (active). `COc1ccc(/C=C/C(=O)Nc2ccccc2C(=O)O)cc1OC`: the Potency was 857 nM (active). As for `CO[C@@H]1[C@@H](OC2OC(C)C(OC3CC(C)(O)C(OC(=O)CC(C)C)C(C)O3)C(N(C)C)C2O)[C@@H](CC=O)C[C@@H](C)C(=O)/C=C\C2O[C@H]2C[C@@H](C)OC(=O)C[C@H]1OC(C)=O` (stereo not given in full), the Potency was 17100 nM (active). Regarding `COc1cc([C@@H]2c3cc4c(cc3[C@H](O)[C@H]3COC(=O)[C@@H]23)OCO4)cc(OC)c1OC`, the Potency is 1710 nM (active). The same measure, in the same setting: next, `COc1ccc(Nc2cc(-c3cnc(N)nc3)nc(N3CCOCC3)n2)cn1`: 1080 nM (active); `C[C@H]1CCC/C=C/C2C[C@H](O)C[C@H]2[C@H](O)/C=C/C(=O)O1` (stereo not given in full): 857 nM (active).

In the case of `O=C(Cc1ccc(-c2ccc(OCCN3CCOCC3)cc2)cn1)NCc1ccccc1`, the Potency is 171 nM (active). As for `CC[C@]1(O)C[C@H]2CN(CCC3=c4ccccc4=N[C]3[C@@](C(=O)OC)(c3cc4c(cc3OC)N(C)[C@H]3[C@@](O)(C(N)=O)[C@H](O)[C@]5(CC)C=CCN6CC[C@]43[C@@H]65)C2)C1`, the Potency was 30.4 nM (active). On to `CC(C)c1nn(-c2c(Cl)cccc2Cl)c2nc(Cc3ccc(OCCO)cc3)[nH]c(=O)c12`, for which the Potency is 54.1 nM (active). Take `COC(=O)Nc1ccc(-c2nc(N3CCOCC3)c3cnn(C4CCN(Cc5cccnc5)CC4)c3n2)cc1`: the Potency is 9610 nM (active). Take `O=C1NC(=O)C(c2cnc3ccccn23)=C1c1cn2c3c(cccc13)CN(C(=O)N1CCOCC1)CC2`: the Potency was 215 nM (active).

Regarding `CS(=O)(=O)N(Cc1ccco1)CC(O)Cn1c2ccccc2c2ccccc21` (stereo not given), the Potency was 429 nM (active).
